PubChem BioAssay (EPA / NIEHS)
Inconclusive results are not listed. Active and inactive are the calls of the source. Rule for the calls, unless noted: active = hit-call score of the fitted dose curve at least 0.9, where 1 is the maximum; inactive = score below 0.9.

Experiments:
[1] = tested on: turtle Thyroid Hormone Receptor, alpha (TRa), gene 101949057; test: ATG_trTRa_XSP2: Attagene TRANS-FACTORIAL Multi-Species (XSP1) HepG2 Assay for turtle Thyroid Hormone Receptor, alpha (TRa) (AID 2283834; active = hit-call score of the fitted dose curve at least 0.9, where 1 is the maximum;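 note: hits raise reporter mRNA over the DMSO baseline so AC50 marks activators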)
Procedure, shortened: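 Transfection of HepG2 with multiple reporter transcription units, then chemical dosing for 24 h. Total RNA was reverse-transcribed, reporter sequences PCR-amplified and FAM-labelled, then sized by capillary electrophoresis. DMSO served as baseline.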

[2] = ATG_M_61_XSP2: Attagene TRANS-FACTORIAL Multi-Species (XSP2) HepG2 Assay for M61 Transcription Factor (Internal Marker) (AID 2283835);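 note: reporter mRNA of an internal background marker read by RT-PCR and capillary electrophoresis; active means a rise in signal above the DMSO baseline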
Procedure, shortened: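 Signal was mRNA induction detected as fluorescence after RT-PCR and capillary electrophoresis, analysed in the gain direction with DMSO as baseline. HepG2 cells transiently carrying reporter constructs received chemicals for 24 h.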

[3] = molecular target: zebrafish Thyroid Hormone Receptor beta (TRb), thrb (gene 30607) (UniProt Q9PVE4); test: ATG_zfTRb_XSP2: Attagene TRANS-FACTORIAL Multi-Species (XSP1) HepG2 Assay for zebrafish Thyroid Hormone Receptor beta (TRb) (AID 2283836; active = hit-call score of the fitted dose curve at least 0.9, where 1 is the maximum)
Procedure, shortened: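 Transfect HepG2 with multiple reporter transcription units, dose chemical, incubate 24 h. Isolate RNA, reverse-transcribe, amplify and fluorescently label reporter sequences, digest with HpaI, then resolve by capillary electrophoresis. Positive direction fitted against DMSO.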

[4] = molecular target: human Thyroid hormone Receptor beta (TRb), THRB (gene 7068) (UniProt P10828); test: ATG_hTRb_XSP2: Attagene TRANS-FACTORIAL Multi-Species (XSP2) HepG2 Assay for human Thyroid hormone Receptor beta (TRb) (AID 2283840; active = hit-call score of the fitted dose curve at least 0.9, where 1 is the maximum;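 note: actives raise reporter mRNA so potency reflects agonist-like gain of signal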)
Procedure, shortened: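 Transient transfection of human HepG2 with multi-species NR-Gal4/GAL4-UAS reporter constructs; 24 h compound treatment; RNA isolation, reverse transcription, PCR and HpaI digest; capillary electrophoresis of labeled fragments; activity fitted upward versus DMSO.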

PGR (gene 5241) [5] = molecular target: PGR (gene 5241) (UniProt P06401); test: TOX21_PR_BLA_Followup_Antagonist_ratio: Tox21 HEK293 Progesterone Receptor (PR) Antagonism Beta-lactamase Follow-Up Assay, Ratio (AID 2283934; active = hit-call score of the fitted dose curve at least 0.9, where 1 is the maximum;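 note: PR-UAS-bla HEK293T cells stimulated with 1 nM R5020 agonist for 16 hr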)
Procedure, shortened: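 Cells are plated, rested 6 hr, then dosed with test compound in DMSO and challenged with 1 nM promegestone. After 16 hr incubation, substrate loading for 2 h at room temperature precedes fluorescence reading; viability is measured in the same wells.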

[6] = TOX21_PR_BLA_Followup_Agonist_viability: Viability Assessment in the Tox21 HEK293 Progesterone Receptor (PR) Agonism Beta-lactamase Follow-Up Assay (AID 2283935; active = hit-call score of the fitted dose curve at least 0.9, where 1 is the maximum;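 note: signal loss means lower viability so actives are cytotoxic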)
Procedure, shortened: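 Cells were plated in medium with 2% charcoal-stripped FBS and rested 6 hr. Compounds in DMSO were then added for 16 hr at 37C, followed by the FRET substrate step and CellTiter-Glo luminescence after 30 min.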

PGR (gene 5241) [7] = molecular target: PGR (gene 5241) (UniProt P06401); test: TOX21_PR_LUC_Followup_Antagonist: Tox21 HEK293 Progesterone Receptor (PR) Antagonism Luciferase Follow-Up Assay (AID 2283938; active = hit-call score of the fitted dose curve at least 0.9, where 1 is the maximum;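 note: curve fitted upward as signal gain over DMSO baseline despite antagonist label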)
Procedure, shortened: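 Cells are grown 5 days in charcoal-stripped-FBS assay medium, plated, left 5 h, then dosed with compound and incubated 16 h. ONE-Glo reagent is added and luminescence read after 30 min.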

[8] = CEETOX_H295R_11DCORT_noMTC: CeeTox H295R High-throughput Steroidogenesis Assay for 11-Deoxycortisol (11DCORT), maximum tolerated concentration (MTC) filtered results only (AID 2283911); conditions: actives raise or lower the signal
Procedure, shortened: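 Steroidogenesis was stimulated in H295R cells with 10 uM forskolin for 48 h before a 48 h chemical exposure. Secreted 11-deoxycortisol was measured by tandem mass spectrometry and fitted bidirectionally against DMSO controls.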

[9] = CEETOX_H295R_OHPREG_noMTC: CeeTox H295R High-throughput Steroidogenesis Assay for OH-Pregnenolone (OHPREG), maximum tolerated concentration (MTC) filtered results only (AID 2283912); conditions: actives raise or lower the signal
Procedure, shortened: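 Readout is HPLC-MS/MS quantification of 17alpha-hydroxypregnenolone released by forskolin-stimulated H295R cells over 48 h of chemical exposure, DMSO as baseline.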

[10] = CEETOX_H295R_OHPROG_noMTC: CeeTox H295R High-throughput Steroidogenesis Assay for OH-Progesterone (OHPROG), maximum tolerated concentration (MTC) filtered results only (AID 2283914); conditions: actives raise or lower the signal
Procedure, shortened: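 Analysis uses all tested concentrations, without maximum-tolerated-concentration screening by MTT. H295R cells, forskolin-primed (10 uM, 48 h), receive chemical for 48 h; hormone in medium measured by HPLC-MS/MS, with bidirectional curve fitting against DMSO.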

[11] = CEETOX_H295R_ANDR_noMTC: CeeTox H295R High-throughput Steroidogenesis Assay for Androstenedione (ANDR), maximum tolerated concentration (MTC) filtered results only (AID 2283915); conditions: actives raise or lower the signal
Procedure, shortened: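 Androstenedione secreted into medium was measured by LC-MS/MS after MTBE extraction. Human adrenal H295R cells received 10 uM forskolin for 48 h before 48 h chemical exposure (0.1% DMSO). Gain or loss fitted against DMSO, including concentrations above the MTT-derived MTC.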

[12] = CEETOX_H295R_CORTISOL_noMTC: CeeTox H295R High-throughput Steroidogenesis Assay for Cortisol, maximum tolerated concentration (MTC) filtered results only (AID 2283916); conditions: actives raise or lower the signal
Procedure, shortened: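 H295R adrenal cells were pre-stimulated 48 h with 10 uM forskolin, then exposed 48 h to test chemical in 0.1% DMSO. Medium cortisol was measured by MTBE extraction and HPLC-MS/MS; bidirectional fit versus DMSO, concentrations not MTC-filtered.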

[13] = CEETOX_H295R_CORTIC_noMTC: CeeTox H295R High-throughput Steroidogenesis Assay for Corticosterone (CORTIC), maximum tolerated concentration (MTC) filtered results only (AID 2283917); conditions: actives raise or lower the signal
Procedure, shortened: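 Forskolin-stimulated (10 uM, 48 h) H295R cells are dosed 48 h with chemical in DMSO (0.1% final); corticosterone change is quantified by HPLC-MS/MS and fitted bidirectionally against DMSO, unfiltered for MTT-derived MTC.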

[14] = CEETOX_H295R_DOC_noMTC: CeeTox H295R High-throughput Steroidogenesis Assay for DOC, maximum tolerated concentration (MTC) filtered results only (AID 2283918); conditions: actives raise or lower the signal
Procedure, shortened: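 H295R cells prestimulated 48 h with 10 uM forskolin, then exposed 48 h to test chemical (0.1% DMSO final). Medium 11-deoxycorticosterone extracted with MTBE, quantified by HPLC-MS/MS; bidirectional fit versus DMSO, concentrations not MTC-filtered.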

[15] = CEETOX_H295R_ESTRADIOL_noMTC: CeeTox H295R High-throughput Steroidogenesis Assay for Estradiol, maximum tolerated concentration (MTC) filtered results only (AID 2283919); conditions: actives raise or lower the signal
Procedure, shortened: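 Readout: dansyl-derivatized estradiol quantified by LC-MS/MS in medium from H295R cells dosed 48 h (0.1% DMSO) following 48 h forskolin (10 uM) prestimulation. Gain or loss of signal fitted against DMSO; no MTC filtering applied.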

[16] = CEETOX_H295R_PROG_noMTC: CeeTox H295R High-throughput Steroidogenesis Assay for Progesterone (PROG), maximum tolerated concentration (MTC) filtered results only (AID 2283920); conditions: actives raise or lower the signal
Procedure, shortened: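 Progesterone synthesis in the human adrenal line H295R is measured by HPLC-MS/MS after 48 h chemical exposure following 48 h forskolin (10 uM) stimulation. Activity in either direction is fitted relative to DMSO.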

[17] = CEETOX_H295R_ESTRONE_noMTC: CeeTox H295R High-throughput Steroidogenesis Assay for Estrone, maximum tolerated concentration (MTC) filtered results only (AID 2283921); conditions: actives raise or lower the signal
Procedure, shortened: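 Estrone in spent medium, quantified by tandem MS following dansyl chloride derivatization, after 48 h chemical exposure (0.1% DMSO) of forskolin-prestimulated (10 uM, 48 h) H295R cells; concentrations not MTC-filtered, bidirectional fit against DMSO.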

[18] = CEETOX_H295R_TESTO_noMTC: CeeTox H295R High-throughput Steroidogenesis Assay for Testosterone (TESTO), maximum tolerated concentration (MTC) filtered results only (AID 2283924); conditions: actives raise or lower the signal
Procedure, shortened: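 Medium testosterone, measured by HPLC-MS/MS after liquid-liquid extraction, was fitted in both directions relative to DMSO without MTC filtering. Adrenal H295R cells received 48 h chemical exposure (0.1% DMSO final) after 48 h forskolin (10 uM) prestimulation; viability by MTT.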

[19] = TOX21_PR_BLA_Followup_Antagonist_viability: Viability Assessment in the Tox21 HEK293 Progesterone Receptor (PR) Antagonism Beta-lactamase Follow-Up Assay (AID 2283936; active = hit-call score of the fitted dose curve at least 0.9, where 1 is the maximum;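 note: cells exposed to compound with R5020 agonist for 16 h; hits lower the luminescence signal meaning cytotoxicity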)
Procedure, shortened: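 PR-UAS-bla HEK293T cells in medium with 2% charcoal-stripped FBS were treated with compounds plus R5020 for 16 hr at 37C. After the beta-lactamase read, CellTiter-Glo was added to the same wells and luminescence read after 30 min at room temperature.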

Measured: AC50

Sequence of PGR (gene 5241) (P06401 whole entry, looked up): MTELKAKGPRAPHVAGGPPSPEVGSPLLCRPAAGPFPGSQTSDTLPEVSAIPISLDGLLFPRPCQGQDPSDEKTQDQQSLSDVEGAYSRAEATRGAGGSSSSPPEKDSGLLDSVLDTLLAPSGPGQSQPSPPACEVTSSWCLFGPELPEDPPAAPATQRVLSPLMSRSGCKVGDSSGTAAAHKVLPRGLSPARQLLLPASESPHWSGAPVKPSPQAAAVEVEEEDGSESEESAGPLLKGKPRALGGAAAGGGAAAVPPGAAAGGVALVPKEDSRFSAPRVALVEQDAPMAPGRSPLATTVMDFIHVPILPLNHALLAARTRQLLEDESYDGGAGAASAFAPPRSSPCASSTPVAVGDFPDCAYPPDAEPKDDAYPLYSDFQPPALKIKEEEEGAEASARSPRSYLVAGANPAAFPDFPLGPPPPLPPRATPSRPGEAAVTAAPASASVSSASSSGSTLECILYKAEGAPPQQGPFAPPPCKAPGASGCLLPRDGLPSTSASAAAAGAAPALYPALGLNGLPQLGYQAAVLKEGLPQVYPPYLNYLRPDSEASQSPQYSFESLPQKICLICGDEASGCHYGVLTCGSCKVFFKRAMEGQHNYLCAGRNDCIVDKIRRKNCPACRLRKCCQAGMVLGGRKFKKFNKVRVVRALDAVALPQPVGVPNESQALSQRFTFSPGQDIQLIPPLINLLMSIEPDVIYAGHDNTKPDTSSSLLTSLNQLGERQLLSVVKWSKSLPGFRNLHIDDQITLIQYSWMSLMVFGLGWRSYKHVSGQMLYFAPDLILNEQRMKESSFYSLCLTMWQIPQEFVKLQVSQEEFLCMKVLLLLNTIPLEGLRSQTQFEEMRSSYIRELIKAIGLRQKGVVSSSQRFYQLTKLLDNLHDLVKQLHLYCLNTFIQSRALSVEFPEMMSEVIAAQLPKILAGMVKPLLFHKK
Sequence of human Thyroid hormone Receptor beta (TRb), THRB (gene 7068) (P10828 whole entry, looked up, the tested form may be a part): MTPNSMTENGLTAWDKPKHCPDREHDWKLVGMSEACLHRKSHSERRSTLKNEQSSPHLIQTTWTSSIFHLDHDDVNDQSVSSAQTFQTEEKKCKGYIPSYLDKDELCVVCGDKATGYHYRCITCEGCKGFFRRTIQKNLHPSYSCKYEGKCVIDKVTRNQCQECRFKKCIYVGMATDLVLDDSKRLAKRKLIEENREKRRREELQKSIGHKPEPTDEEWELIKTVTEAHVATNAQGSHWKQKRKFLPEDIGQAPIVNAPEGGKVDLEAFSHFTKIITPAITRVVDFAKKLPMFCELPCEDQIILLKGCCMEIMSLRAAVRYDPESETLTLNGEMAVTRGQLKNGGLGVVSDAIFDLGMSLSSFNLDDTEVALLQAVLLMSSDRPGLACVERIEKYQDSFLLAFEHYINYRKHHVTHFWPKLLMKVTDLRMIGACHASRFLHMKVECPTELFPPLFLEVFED
Sequence of zebrafish Thyroid Hormone Receptor beta (TRb), thrb (gene 30607) (Q9PVE4 whole entry, looked up): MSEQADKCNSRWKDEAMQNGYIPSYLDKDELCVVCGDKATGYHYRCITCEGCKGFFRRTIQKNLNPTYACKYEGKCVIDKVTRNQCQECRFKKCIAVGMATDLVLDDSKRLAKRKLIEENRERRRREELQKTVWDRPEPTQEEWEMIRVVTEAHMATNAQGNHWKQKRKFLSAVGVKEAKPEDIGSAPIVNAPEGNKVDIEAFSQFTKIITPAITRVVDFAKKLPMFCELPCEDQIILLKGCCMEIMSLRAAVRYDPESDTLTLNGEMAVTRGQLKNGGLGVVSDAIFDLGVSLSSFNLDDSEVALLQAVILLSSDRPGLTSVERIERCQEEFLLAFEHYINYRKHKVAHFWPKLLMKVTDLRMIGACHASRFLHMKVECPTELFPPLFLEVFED

C[C@]12CC[C@@H]3c4ccc(O)cc4CC[C@H]3[C@@H]1C[C@@H](O)[C@@H]2O
inactive: [1] | [2] | [3] | [4] | [6]
active: PGR (gene 5241) [5] 17.1 µM | PGR (gene 5241) [7] 26 µM

C/C=C/C(=O)C1=C(C)CCCC1(C)C
inactive: [8] | [9] | [12] | [13] | [15] | [17] | [18]
active: [10] 37.1 µM | [11] 31.3 µM | [14] 12.2 µM | [16] 10.6 µM

C[C@]12CC[C@@H]3c4ccc(O)cc4CC[C@H]3[C@@H]1CC[C@@H]2OC(=O)CCC1CCCC1
inactive: [6] | [19] | PGR (gene 5241) [7]
active: PGR (gene 5241) [5] 1.01 µM
